Reference: PubChem BioAssay (NCATS)
Records with an inconclusive call do not appear. The source made the active and inactive calls. Calls follow the shape of the dose curve; as a rule, active = well fitted cell-killing curve with a large enough effect; inconclusive = small, poorly fitted or top-dose-only effect, or effect the other way; inactive = flat fitted curve, though single readings scatter.

Key:
Test in all cases: Primary qHTS to identify gynecologic anti-cancer compounds using libraries of approved drugs and bioactive compounds (AID 1345084); also: nearly all actives have a fitted effect of over 55% in size
C33A = settings: Gynecologic cancer cell panel viability, ATPlite luminescence, 48 h; series mostly up to 57.5 µM
Summary of the method: (§1)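 Five-concentration response, 48 h; readout is ATP-driven luciferase luminescence.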

CAOV3 = settings: Gynecologic cancer cell panel viability, ATPlite luminescence, 48 h; series mostly up to 57.5 µM
Summary of the method: as §1

CASKI = settings: Gynecologic cancer cell panel viability, ATPlite luminescence, 48 h; series mostly up to 57.5 µM
Summary of the method: as §1

Es-2 = settings: Gynecologic cancer cell panel viability, ATPlite luminescence, 48 h; series mostly up to 57.5 µM
Summary of the method: as §1

HeLa = settings: Gynecologic cancer cell panel viability, ATPlite luminescence, 48 h; series mostly up to 57.5 µM
Summary of the method: as §1

Hek293T = settings: Gynecologic cancer cell panel viability, ATPlite luminescence, 48 h, control line for the selectivity index; series mostly up to 57.5 µM
Summary of the method: as §1

JEG-3 = settings: Gynecologic cancer cell panel viability, ATPlite luminescence, 48 h; series mostly up to 57.5 µM
Summary of the method: as §1

OV90 = settings: Gynecologic cancer cell panel viability, ATPlite luminescence, 48 h; series mostly up to 57.5 µM
Summary of the method: as §1

PA-1 = settings: Gynecologic cancer cell panel viability, ATPlite luminescence, 48 h; series mostly up to 57.5 µM
Summary of the method: as §1

SKOV3 = settings: Gynecologic cancer cell panel viability, ATPlite luminescence, 48 h; series mostly up to 57.5 µM
Summary of the method: as §1

Tov-21-G = settings: Gynecologic cancer cell panel viability, ATPlite luminescence, 48 h; series mostly up to 57.5 µM
Summary of the method: as §1

Tov112D = settings: Gynecologic cancer cell panel viability, ATPlite luminescence, 48 h; series mostly up to 57.5 µM
Summary of the method: as §1

Measured: Potency

CCC/C=C/c1cc2c(C=O)c(O)c(CC=C(C)C)cc2o1
inactive: C33A | CAOV3 | CASKI | Es-2 | HeLa | Hek293T | JEG-3 | OV90 | PA-1 | SKOV3 | Tov-21-G | Tov112D

Cc1ccccc1C(C(=O)NC1CCCCC1)N(C(=O)Cn1cnc2ccccc21)c1cccc(F)c1 (centres undefined)
inactive: C33A | CAOV3 | CASKI | Es-2 | HeLa | Hek293T | JEG-3 | OV90 | PA-1 | SKOV3 | Tov-21-G | Tov112D

CNc1cc2[nH]c(=O)n(-c3ccc(NC(=O)NS(=O)(=O)c4ccc(Cl)s4)cc3)c(=O)c2cc1F
inactive: C33A | CAOV3 | CASKI | Es-2 | HeLa | Hek293T | JEG-3 | OV90 | PA-1 | SKOV3 | Tov-21-G | Tov112D

C=C1CC2OC(=O)C(=C)C2C(O)/C=C(\C)CCC1O (centres undefined)
inactive: C33A | CAOV3 | CASKI | Es-2 | HeLa | Hek293T | JEG-3 | OV90 | PA-1 | SKOV3 | Tov-21-G | Tov112D

COc1cc(C(=O)NC(=S)Nc2cccc(NC(=O)c3ccccc3)c2)cc(OC)c1OC
inactive: C33A | CAOV3 | CASKI | Es-2 | HeLa | Hek293T | JEG-3 | OV90 | PA-1 | SKOV3 | Tov-21-G | Tov112D

O=C(NCCN1CCN(c2cccc3c2OCCO3)CC1)c1ccc(F)cc1
inactive: C33A | CAOV3 | CASKI | Es-2 | HeLa | Hek293T | JEG-3 | OV90 | PA-1 | SKOV3 | Tov-21-G | Tov112D

CC(=O)O[C@@H]1CC2C(C)(C)C(=O)C=C[C@]2(C)C2CC[C@@]3(C)[C@H](c4ccoc4)OC(=O)[C@H]4O[C@]43[C@@]21C (some centres undefined)
inactive: C33A | CAOV3 | CASKI | Es-2 | HeLa | Hek293T | JEG-3 | OV90 | PA-1 | SKOV3 | Tov-21-G | Tov112D

O=C(NCc1ccc(OC(F)(F)F)cc1)C1c2c(F)cccc2C(=O)N1CCc1ccccn1 (centres undefined)
inactive: C33A | CAOV3 | CASKI | Es-2 | HeLa | Hek293T | JEG-3 | OV90 | PA-1 | SKOV3 | Tov-21-G | Tov112D

CN(C)CC#CCCC(=O)C(O)(c1ccccc1)C1CCC1 (centres undefined)
inactive: C33A | CAOV3 | CASKI | Es-2 | HeLa | Hek293T | JEG-3 | OV90 | PA-1 | SKOV3 | Tov-21-G | Tov112D

O=[N+]([O-])c1ccc(Oc2ccc3c(c2)CCC(c2ccccc2)O3)nc1 (centres undefined)
inactive: C33A | CAOV3 | CASKI | Es-2 | HeLa | Hek293T | JEG-3 | OV90 | PA-1 | SKOV3 | Tov-21-G | Tov112D

c1cc(-c2cnn3cc(-c4ccc(N5CCNCC5)cc4)cnc23)c2cccnc2c1
inactive: C33A | CAOV3 | CASKI | Es-2 | HeLa | Hek293T | JEG-3 | OV90 | PA-1 | SKOV3 | Tov-21-G | Tov112D

CCC(C)C(=O)O[C@H]1[C@@H](OC(=O)c2ccoc2)C[C@](C)(O)[C@]23OC(C)(C)[C@H](C[C@H](OC(=O)c4ccoc4)[C@]12COC(C)=O)[C@H]3OC(C)=O (some centres undefined)
inactive: C33A | CAOV3 | CASKI | Es-2 | HeLa | Hek293T | JEG-3 | OV90 | PA-1 | SKOV3 | Tov-21-G | Tov112D

CN1CC[C@@H](c2c(O)cc(O)c3c(=O)cc(-c4ccc(C(F)(F)F)cc4Cl)oc23)[C@@H]1CO
inactive: C33A | CAOV3 | CASKI | Es-2 | HeLa | Hek293T | JEG-3 | OV90 | PA-1 | SKOV3 | Tov-21-G | Tov112D

CN(C)N(C)C(=O)[C@@]1(Cc2ccccc2)CCCN(C(=O)[C@@H](Cc2c[nH]c3ccccc23)NC(=O)C(C)(C)N)C1
inactive: C33A | CAOV3 | CASKI | Es-2 | HeLa | Hek293T | JEG-3 | OV90 | PA-1 | SKOV3 | Tov-21-G | Tov112D

CN(C)[C@@H]1CCc2[nH]c3ccc(NC(=O)c4ccc(F)cc4)cc3c2C1
inactive: C33A | CAOV3 | CASKI | Es-2 | HeLa | Hek293T | JEG-3 | OV90 | PA-1 | SKOV3 | Tov-21-G | Tov112D

C=C1/C(=C/C=C2\CCC[C@@]3(C)C2CCC3[C@H](C)/C=C/[C@@H](O)C2CC2)C[C@@H](O)C[C@@H]1O (some centres undefined)
inactive: C33A | CAOV3 | CASKI | Es-2 | HeLa | Hek293T | JEG-3 | OV90 | PA-1 | SKOV3 | Tov-21-G | Tov112D

CC(=O)OC[C@]12[C@H](OC(C)=O)[C@H](OC(=O)c3ccccc3)[C@@H]3[C@@H](OC(C)=O)[C@]1(OC3(C)C)[C@H](C)C[C@H](OC(C)=O)[C@@H]2OC(=O)c1ccccc1
inactive: C33A | CAOV3 | CASKI | Es-2 | HeLa | Hek293T | JEG-3 | OV90 | PA-1 | SKOV3 | Tov-21-G | Tov112D
